Where “and” joins values, the source holds several entries; their conditions need not be identical. Identical values can stand only once. Calls of active or inactive are those of the source.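 How the source made its calls, unless noted: active means compounds whose cell count with miR-34 switched on is under 0.7 times the count with it off; inactive means the rest.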
Experiments:
[1] = test system: Aerobactin synthetase IucA (Klebsiella pneumoniae); assay: inhibition of K. pneumoniae IucA enzyme – biochemical, Tocris library, absorbance (AID 1345561; call rule not given here;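 further: 100% = enzyme without compound and 0% = no enzyme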); conditions: purified IucA enzyme assay, absorbance (OD) read-out; stronger effect = lower value;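 tested at 8 µM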
[2] = viability loss with induced miR-34 in A549 – imaging, A549 dox-inducible miR-34, nuclei and caspase counts, primary screen (AID 1347080); conditions: A549 miR-34 inducible, Hoechst nuclei count, 48 h
[3] = galactose survival enhancers in mitochondrial complex I cybrids – cell-based, galactose medium, ATP luminescence, primary screen (AID 1645843;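 active means z-score of at least 1.8 in each of two replicates, scored against plate mean and spread of sample wells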;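 further: positive z means more ATP and so rescue of galactose-driven cybrid death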); conditions: complex I mutant cybrid cells, 72 h, stronger effect = higher value
[4] = stronger effect = lower value, cell number ratio, induced over uninduced
[5] = measured here: relative caspase fold change +Dox/-Dox
[6] = measured here: total cells with miR-34 induction, stronger effect = lower value
[7] = measured here: total cells without miR-34 induction

Compound | remaining activity [1] | fold change [2, 4] | fold change [2, 5] | cell count [2, 6] | cell count [2, 7] | z-score [3]
CC(=O)NC1=NN(C(C)=O)C(C)(c2ccccc2)S1 (stereo unspecified) | 109% (inactive) | 1.17 (inactive) | 2.25 | 1640 | 1400 | -0.275 (inactive)
COc1ccc(-c2nc(-c3ccc(-c4cccc(Cl)c4)o3)[nH]c2-c2ccc(OC)cc2)cc1 | 125% (inactive) | 0.932 (inactive) and 1.97 (inactive) | 1.76 and 0.641 | 4720 and 2100 | 5060 and 1060 | -0.15 (inactive)
Cc1ccc(NC(=O)C(C)C)cc1C1CCN(Cc2ccc(Oc3ccc(F)c(F)c3)cc2)CC1 | 107% (inactive) | 1.03 (inactive) | 0.737 | 1330 | 1290 | -0.705 (inactive)
O=C1C=CC(=O)C2=C1C1c3ccccc3C2c2ccccc21 | 104% (inactive) | 0.889 (inactive) | 1.44 | 6130 | 6900 | -0.705 (inactive)
O=C1CC2(CCCC2)CC(=O)N1CCCCNCC1COc2ccccc2O1 (stereo unspecified) | 102% (inactive) | 0.892 (inactive) | 0.89 | 8660 | 9710 | -1.01 (inactive)
CCS(=O)(=O)N(C)[C@H]1c2cc(C#N)ccc2OC(C)(C)[C@@H]1O | 111% (inactive) | 0.889 (inactive) | 1.89 | 8640 | 9720 | 0.545 (inactive)
O=Nc1ccc(O)c2ncccc12 | 118% (inactive) | 1.09 (inactive) | 1.32 | 2920 | 2670 | -1.02 (inactive)
COc1ccc(Nc2ncnc3ccc(OC)cc23)cc1 | 108% (inactive) | 0.902 (inactive) | 1.09 | 6910 | 7660 | -0.345 (inactive)
NC(C(=O)O)c1ccc(C(=O)O)c(C(=O)O)c1 (stereo unspecified) | 109% (inactive) | 0.922 (inactive) | 0.667 | 8080 | 8760 | 0.13 (inactive)
CSc1cc2c(cc1C(F)(F)F)N(C(=O)Nc1cccnc1)CC2 | 112% (inactive) | 0.921 (inactive) | 0.728 | 9460 | 10300 | 0.05 (inactive)
CCCCNC(=O)[C@@H]1Cc2ccccc2N1C(=O)[C@@H](N)CC | 110% (inactive) | 0.978 (inactive) | 1.76 | 9030 | 9230 | 0.245 (inactive)
c1ccc2nc(C3=NCCN3)cnc2c1 | 98.4% (inactive) | 0.983 (inactive) | 0.854 | 9150 | 9300 | 0.085 (inactive)
O[C@H](CNC[C@@H](O)[C@H]1CCc2cc(F)ccc2O1)[C@@H]1CCc2cc(F)ccc2O1 | 101% (inactive) | 1.03 (inactive) | 0.967 | 3230 | 3140 | -0.5 (inactive)
Cc1cc(C)c(N(Cc2ccccc2)S(=O)(=O)c2ccc(OCCNC(=O)c3cc4ccccc4o3)cc2)c(C(=O)NO)c1 | 101% (inactive) | 0.895 (inactive) | 0.617 | 2050 | 2290 | -0.695 (inactive)
Nc1nc2c(ccc3ccccc32)s1 | 121% (inactive) | 0.908 (inactive) | 1.66 | 8670 | 9550 | 0.415 (inactive)
O=C(Nc1c(-c2cccs2)nc2ccccn12)c1ccc(Cl)cc1 | 108% (inactive) | 0.889 (inactive) | 0.893 | 8490 | 9560 | 1.35 (inactive)
NCCCCCCCCCCNS(=O)(=O)c1cccc2c(Cl)cccc12 | 98.7% (inactive) | 0.827 (inactive) | 0.835 | 5900 | 7130 | -1.11 (inactive)
CSc1nc(NC2CCCC2)c([N+](=O)[O-])c(NC2CCCC2)n1 | 104% (inactive) | 0.932 (inactive) | 1.24 | 7100 | 7620 | -0.215 (inactive)
CC(C)Oc1cccc(-n2c(CCc3c[nH]c4ccc(Br)cc34)nc3ccccc3c2=O)c1 | 110% (inactive) | 1.07 (inactive) | 0.884 | 6620 | 6200 | -1.18 (inactive)
Cc1nc2ccc(NC(=O)Nc3ccnc4cccnc34)cc2o1 | 111% (inactive) | 0.867 (inactive) | 0.84 | 7250 | 8360 | 1.19 (inactive)
O=C(Nc1ccccc1)N[C@H]1C[C@H](C(=O)O)Nc2cc(Cl)cc(Cl)c21 | 104% (inactive) | 0.916 (inactive) | 0.915 | 8670 | 9460 | 0.995 (inactive)
O=S(=O)(NCCCCCCc1ccccc1)c1cccc2c(Cl)cccc12 | 101% (inactive) | 0.934 (inactive) | 0.599 | 8620 | 9230 | -1.14 (inactive)
N[C@H](C(=O)O)c1ccc(C(=O)O)c(C(=O)O)c1 | 126% (inactive) | 0.986 (inactive) | 0.559 | 9860 | 10000 | -0.145 (inactive)
CCCCCCCCC(=O)NCc1cc(OC)c(O)cc1I | 120% (inactive) | 0.949 (inactive) | 0.652 | 8140 | 8580 | -0.615 (inactive)
N#C/C(=C\c1ccc(O)c(O)c1)C(=O)NCCCCc1ccccc1 | 95.7% (inactive) | 0.982 (inactive) | 1.09 | 7480 | 7610 | -0.725 (inactive)
C[C@@]1(O)[C@H](O)[C@@H](CO)O[C@H]1n1cnc2c(NC3CCCC3)nc(Cl)nc21 | 118% (inactive) | 1.01 (inactive) | 1.12 | 7690 | 7600 | 0.755 (inactive)
